Results from PubChem BioAssay.
Calls of active or inactive are those of the source. Unless noted, the rule behind the calls is not given here.

What was measured:
[1] = test system: Wnt5a (protein binding on small-molecule microarray); assay: Wnt5a binders on small-molecule microarray, primary screen, biophysical, 635/667 nm fluorescence (AID 1142); conditions: 635 nm fluorescence, higher = more signal;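 note: fluorescence read at 667 nm with signal to noise per printed feature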
[2] = cell viability in Huh7 cells, primary screen, cytotoxicity control for HCV replication inhibitor project, CellTiter-Glo luminescence, basal, 48 h (AID 1143); conditions: Huh7 HCV replicon, higher = more signal, called active from +8 up or from −8 down;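 note: Huh7 hepatoma cells carrying a hepatitis C replication reporter with no stimulus; test concentration not given here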
[3] = P. aeruginosa biofilm formation inhibitors, primary screen, PAO1 strain, BacTiter-Glo luminescence, LB-PBS (AID 1144); conditions: 12 h, higher = more signal
[4] = CREB reporter modulators without forskolin, primary screen, cell-based, PC12, CRE-LacZ reporter, unstimulated (AID 1145); conditions: no forskolin, luminescence, 4.5 h, higher = more signal, called active from +8 up or from −8 down
[5] = CREB reporter modulators under forskolin, primary screen, cell-based, PC12, CRE-LacZ reporter, forskolin-stimulated (AID 1146); conditions: luminescence, 4.5 h, higher = more signal, called active from +8 up or from −8 down;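 note: PC12 cells with 6xCRE LacZ reporter stimulated by forskolin 10 µM; beta-galactosidase reporter signal reflecting CREB driven transcription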
[6] = biological target: Streptavidin (Streptomyces avidinii) (UniProt P22629); assay: streptavidin binders on small-molecule microarray, primary screen, artefact control for SMM compound annotation, biophysical, 635/667 nm fluorescence (AID 1147); conditions: streptavidin binding, higher = more signal;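 note: signal reflects streptavidin binding to arrayed compounds as a control protein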
[7] = small-molecule binders of probe aInhba, primary screen, biochemical, small-molecule microarray, 635/667 nm fluorescence (AID 1148); conditions: higher = more signal;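 note: score merges 667nm spot fluorescence with signal-to-noise for antibody binding to printed compounds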
Torsin-1A (Homo sapiens) [8] = biological target: Torsin-1A (Homo sapiens) (UniProt O14656); assay: torsin A binders from cell lysate, primary screen, small-molecule microarray, wild-type, 635/667 nm (AID 1149); conditions: COS7 hTOR1A-WT lysate, 635 nm fluorescence, higher = more signal
Torsin-1A (Homo sapiens) [9] = biological target: Torsin-1A (Homo sapiens) (UniProt O14656); assay: small-molecule binders of mutant TOR1A in lysate, primary screen, cell lysate, small-molecule microarray, COS7 lysate, 635/667 nm fluorescence (AID 1150); conditions: COS7 hTOR1A mutant lysate, 635 nm fluorescence, higher = more signal;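 note: score pools 667 nm emission and signal to noise measuring lysate protein binding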
[10] = test system: Sonic hedgehog protein (Shh); assay: small-molecule binders of Shh protein, primary screen, biochemical, small-molecule microarray, 635/667 nm fluorescence (AID 1151); conditions: small-molecule microarray binding, 635 nm fluorescence; higher = more signal;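 note: Shh protein binding to compounds spotted on small-molecule microarray slides; score combines spot fluorescence intensity with signal-to-noise across triplicate slides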

Torsin-1A (Homo sapiens), sequence (O14656 whole entry, looked up): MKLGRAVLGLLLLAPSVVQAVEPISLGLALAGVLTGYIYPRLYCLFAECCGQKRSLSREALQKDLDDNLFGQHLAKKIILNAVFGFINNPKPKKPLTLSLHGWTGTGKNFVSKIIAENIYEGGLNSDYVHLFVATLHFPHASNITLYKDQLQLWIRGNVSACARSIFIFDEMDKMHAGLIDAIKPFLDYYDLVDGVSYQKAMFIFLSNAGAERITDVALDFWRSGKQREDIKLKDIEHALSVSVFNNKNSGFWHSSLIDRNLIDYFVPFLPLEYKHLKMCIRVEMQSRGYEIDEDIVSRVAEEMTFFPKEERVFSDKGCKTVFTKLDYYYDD
Streptavidin (Streptomyces avidinii), sequence (P22629 whole entry, looked up): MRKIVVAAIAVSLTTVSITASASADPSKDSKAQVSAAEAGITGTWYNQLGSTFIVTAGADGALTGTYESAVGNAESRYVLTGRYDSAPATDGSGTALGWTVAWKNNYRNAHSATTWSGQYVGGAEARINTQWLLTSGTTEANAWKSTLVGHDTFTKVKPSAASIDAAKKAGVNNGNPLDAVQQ

Row | SMILES | composite z-score [1] | z-score [2] | z-score [3] | z-score [4] | z-score [5] | composite z-score [6] | composite z-score [7] | composite z-score (Torsin-1A (Homo sapiens) [8]) | composite z-score (Torsin-1A (Homo sapiens) [9]) | composite z-score [10]
1 | C=CCNC(=O)[C@H]1[C@@H]2C(=O)O[C@@H](c3ccccc3)[C@@H](c3ccccc3)N2[C@@H](c2ccc(O)cc2)[C@]12C(=O)N(C(=O)OCCOC)c1ccc(C#Cc3ccc(OC)cc3)cc12 | 0.334 | -2.17 (inactive) | 0.649 (inactive) | -0.195 (inactive) | 1.43 (inactive) | 0.21 | 0.153 | 0.0502 | 0.651 | 1.21
2 | C=CC[C@H](O)c1ccc(O)c2ccccc12 | 0.188 | 0.273 (inactive) | -0.725 (inactive) | 6.45 (inactive) | 1.82 (inactive) | 0.881 | -0.101 | 0.172 | 0.46 | 1.96
3 | COC(=O)c1ccc(OC)c(/C=C\CC(OC(=O)c2ccncc2)c2ccccc2)c1 (stereo not given) | 0.114 | -3.7 (inactive) | -0.526 (inactive) | 12.5 (active) | -1.88 (inactive) | 1.79 | -0.154 | 0.217 | 0.292 | 1.14
4 | COc1ccc(CCNC(=O)[C@@H]2c3ccccc3C(=O)N(C(C)C)[C@H]2c2ccc(CO)cc2)cc1 | -0.234 | 0.172 (inactive) | 0.948 (inactive) | 0.351 (inactive) | -0.859 (inactive) | -0.896 | -0.253 | 0.123 | 0.0739 | -0.937
5 | CC(C)N1C(=O)[C@@]2(Cc3ccccc31)c1ccccc1C(=O)N(Cc1ccccc1C(F)(F)F)[C@H]2c1ccc(CO)cc1 | 0.15 | -0.222 (inactive) | -0.121 (inactive) | 0.155 (inactive) | 0.176 (inactive) | -0.0569 | 0.46 | -0.375 | -0.139 | 0.376
6 | CC1CC/C=C\[C@H]2OC34C=CCN(C(C)C)C(=O)[C@H]3N(C(C)CO)C(=O)[C@@H]4C2C(=O)O1 (stereo not given in full) | -0.293 | 0.143 (inactive) | -0.657 (inactive) | -1.04 (inactive) | -0.627 (inactive) | -0.447 | 1.09 | 0.0269 | -0.381 | 1.09
7 | COc1cc(CO)cc(I)c1O[C@H]1C=C(C(=O)NCCO)C[C@@H](N(CCN2CCOCC2)C(=O)C2CCCO2)[C@@H]1O (stereo not given in full) | -0.103 | 0.0418 (inactive) | -0.137 (inactive) | 0.497 (inactive) | -1.04 (inactive) | -0.0582 | -0.256 | 0.404 | 0.0245 | -0.203
8 | Cc1ccc(S[C@]2(C(=O)NCc3ccccc3)CC(=O)N(Cc3ccccc3Cl)[C@@H]2c2ccc(CO)cc2)cc1 | -0.132 | -1.87 (inactive) | -0.491 (inactive) | -0.0512 (inactive) | -0.226 (inactive) | -0.744 | 0.298 | 0.163 | 0.0869 | 0.469
9 | COC(=O)[C@]1(Cc2ccccc2N=[N+]=[N-])N=C(c2ccc(OCCCO)cc2)O[C@@H]1c1ccccc1CN=[N+]=[N-] | 0.65 | -3.74 (inactive) | -0.923 (inactive) | -0.137 (inactive) | 0.0992 (inactive) | 0.127 | 0.122 | 1.12 | 0.085 | 0.754
10 | COCCOC(=O)N1C(=O)[C@@]2(c3cc(C#CCCO)ccc31)[C@H](c1ccc(O)cc1)N1[C@H](c3ccccc3)[C@H](c3ccccc3)OC(=O)[C@H]1[C@@H]2C(=O)NC[C@H](O)c1ccccc1 | 0.0153 | -1.64 (inactive) | -0.718 (inactive) | 0.0776 (inactive) | -0.583 (inactive) | -0.331 | 0.0101 | 0.127 | -0.0807 | 1.03
11 | C=C(COC)C(=O)CC[C@H](OC(C)=O)c1ccccc1OCCO | 0.0375 | -4.1 (inactive) | -0.0151 (inactive) | 6.35 (inactive) | 4.62 (inactive) | -0.955 | 0.858 | 2.34 | 0.851 | 1.8
12 | COCCOC(=O)N1C(=O)[C@@]2(c3cc(C#CCC(C(=O)OC)C(=O)OC)ccc31)[C@H](C(N)=O)[C@H]1C(=O)O[C@H](c3ccccc3)[C@H](c3ccccc3)N1[C@@H]2c1ccccc1OCCO | -0.0211 | -6.46 (inactive) | -2.59 (inactive) | -1.84 (inactive) | -2.42 (inactive) | 1.09 | -0.0259 | 0.0139 | 0.212 | 1.9
13 | [N-]=[N+]=NCc1ccccc1[C@H]1OC(c2ccc(OCCCO)cc2)=N[C@@]1(CCS(=O)(=O)c1ccccc1)C(=O)NCCN1CCOCC1 | 0.806 | -0.712 (inactive) | -0.561 (inactive) | 0.115 (inactive) | -0.871 (inactive) | 0.38 | 0.54 | 0.234 | 0.183 | -0.597
14 | COC(=O)[C@@]1(Cc2ccccc2)[C@H]2c3cc(C(=O)N(C)C)n(Cc4nc5ccccc5[nH]4)c3C[C@H]2CN1C(=O)c1ccccc1 | 0.118 | -2.07 (inactive) | -0.142 (inactive) | 0.959 (inactive) | -0.0536 (inactive) | 1.26 | 0.337 | 0.626 | 0.853 | -0.441
15 | C=CCN1C(=O)[C@@]2(O[C@@H](CCO)[C@H]([Si](C)(C)c3ccc(OC)cc3)[C@H]2C)c2cc(N3CCCCC3=O)ccc21 | 0.282 | -5.3 (inactive) | -0.0131 (inactive) | 13.6 (active) | -0.639 (inactive) | 0.732 | 0.0471 | 0.683 | 0.417 | 1.6
16 | COc1ccc([Si](C)(C)[C@H]2[C@H](CC(=O)N(CCO)Cc3ccccc3)O[C@@]3(C(=O)N(Cc4ccc(N5C(=O)c6cccc7cccc5c67)cc4)c4ccccc43)[C@@H]2C)cc1 | 0.954 | -4.47 (inactive) | 0.278 (inactive) | 0.353 (inactive) | -0.429 (inactive) | 0.555 | 0.545 | -0.237 | 0.454 | 2.17
17 | [N-]=[N+]=Nc1ccccc1C[C@@]1(C(=O)NCc2ccccc2)N=C(c2ccc(OCCCO)cc2)O[C@@H]1c1ccccc1 | 0.967 | -5.24 (inactive) | -1.15 (inactive) | 1.4 (inactive) | -1.99 (inactive) | 0.877 | 0.175 | 0.324 | 0.506 | 0.242
18 | COCCCNC(=O)[C@]1(Cc2ccccc2N=[N+]=[N-])N=C(c2ccc(OCCCO)cc2)O[C@@H]1c1ccccc1 | 0.637 | -3.94 (inactive) | 0.542 (inactive) | 1.76 (inactive) | -1.66 (inactive) | 1.58 | 0.974 | 0.303 | 1.09 | -0.223
19 | CC(C)c1ccc(NN2C(C(O)C3=C[C@H]4C[C@@H](C3)C4(C)C)C=CC3C(=O)N(c4ccccc4)C(=O)C32)cc1 (stereo not given in full) | 0.747 | -0.005 (inactive) | -0.335 (inactive) | 0.443 (inactive) | 0.551 (inactive) | 1.56 | 0.234 | 0.281 | 0.562 | -0.0766
20 | CCCCN1CC=CC23O[C@@H]4/C=C\CCCOC(=O)C4[C@H]2C(=O)N(CCCCCCO)[C@@H]3C1=O (stereo not given in full) | -0.525 | 0.121 (inactive) | -1.2 (inactive) | 0.475 (inactive) | -0.34 (inactive) | -0.654 | -0.154 | -1.63 | -1.49 | 0.145
21 | C=C(COC)C(=O)CC[C@@H](OC(=O)c1ccccc1-c1ccccc1C(=O)O)c1ccccc1OCCO | 0.502 | -0.714 (inactive) | -0.693 (inactive) | 2.73 (inactive) | 15.8 (active) | -0.695 | -0.0762 | 1.49 | 0.0126 | 1.45
22 | COC(=O)[C@@]1(Cc2ccc(F)cc2)[C@H]2c3cc(C(=O)N4CCCC4)n(CCc4c[nH]c5cc(F)ccc45)c3C[C@H]2CN1C(=O)c1ccccc1 | 1.43 | -2.66 (inactive) | 0.449 (inactive) | 0.197 (inactive) | 0.654 (inactive) | 1.12 | 0.0049 | 1.2 | 1.29 | 0.0034
23 | COCCOC(=O)N1C(=O)[C@@]2(c3cc(C#CC4(O)CCCCCC4)ccc31)[C@H](C(N)=O)[C@H]1C(=O)O[C@H](c3ccccc3)[C@H](c3ccccc3)N1[C@@H]2c1ccc(OCCO)cc1 | 0.309 | -4.36 (inactive) | -0.295 (inactive) | 0.362 (inactive) | 0.0846 (inactive) | 0.84 | 0.201 | 0.838 | 0.637 | 1.24
24 | O=C1N(Cc2ccccc2)Cc2ccccc2C[C@@]12COC(c1ccc(OCCCO)cc1)=N2 | 0.165 | -5.94 (inactive) | 1.31 (inactive) | 1.45 (inactive) | -2.33 (inactive) | -0.0644 | 0.108 | 0.356 | 0.695 | 0.0301
25 | C=CC[C@]1(C(=O)NCCN2CCOCC2)N=C(c2ccc(OCCCO)cc2)O[C@H]1c1ccccc1 | 0.891 | -0.541 (inactive) | 0.154 (inactive) | 2.55 (inactive) | -0.0077 (inactive) | 0.416 | 0.119 | 2.03 | 1.44 | 0.638
26 | Cc1ccc(S[C@]2(C(=O)NCCN3CCOCC3)CC(=O)N(C(C)C)[C@@H]2c2ccc(CO)cc2I)cc1 | -0.141 | -2.88 (inactive) | -0.121 (inactive) | -0.116 (inactive) | -0.395 (inactive) | -0.676 | 0.0228 | -0.533 | -0.26 | -0.0348
27 | CC[C@@H]1C=C(C(=O)O)[C@H](c2cccc(Cl)c2)N1S(=O)(=O)c1ccc(C)cc1 | -0.23 | -0.733 (inactive) | 1.24 (inactive) | -0.322 (inactive) | -0.166 (inactive) | 0.326 | -0.0018 | 1.65 | 0.314 | -0.726
28 | CN(C)CCCCNC(=O)[C@H]1C[C@H]2C(=O)N[C@@H](CCCCN(C)C)C(=O)N2[C@H]1c1ccc(O)cc1 | 0.215 | -1.14 (inactive) | -0.889 (inactive) | -1.61 (inactive) | -0.252 (inactive) | 0.165 | -0.206 | 0.464 | 0.282 | 1.29
29 | O=C1O[C@@H](c2ccccc2)[C@@H](c2ccccc2)N2[C@@H](c3ccc(OCCO)cc3)[C@]3(C(=O)Nc4ccc(C#CC5=CCCCC5)cc43)[C@@H](C(=O)Nc3nc4ccccc4s3)[C@H]12 | 0.256 | -1.89 (inactive) | -1.2 (inactive) | -0.698 (inactive) | -0.797 (inactive) | 0.549 | -0.145 | -0.0561 | 0.0025 | 1.43
